Our source for the growth values is PubChem BioAssay (NCI).

Compounds without any hit were thinned out: in the full panel of roughly 83,000, 20% have a hit.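 96-well plates, one dose, 48 hours. Percent growth reported; active if below 10.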 Values without a mark were called inactive. Activity calls are given as the source filed them.

The subject of this experiment is SR leukemia. The experiment is described as follows: NCI-60 one-dose screen, 48 h (100 = growth as untreated, 0 = no growth, -100 = all killed). Conditions: 10 µM unless noted.
As for `COc1cccc(-c2nn(-c3ccccc3)cc2-c2ccnc(NCCCN)c2)c1`, the growth is -10.5% (active). With `Cn1cnc2c1c(=O)n(CCC(=O)Nc1ccc(F)cc1)c(=O)n2C`, the growth was 102%. With `C=C(C)[C@@H]1CC[C@]2(C=O)CC[C@]3(C)[C@H](CC[C@@H]4[C@@]5(C)C/C(=C/c6cccnc6)C(=O)C(C)(C)[C@@H]5CC[C@]43C)[C@@H]12` the figure was 40.6%; with `CN(C)c1cccc2[nH]c(-c3[nH]ncc3Nc3ccnc(N)n3)nc12`, 7.64% (active). With `O=Cc1nc2ccccc2[nH]1` the figure was 83%. With `COc1cc2nc(Cl)nc(Nc3cccc(C(=O)/C=C/c4ccc(Br)cc4)c3)c2cc1OC` the figure was 14.7%. On to `CC[C@H](CC[C@@H](C)[C@H]1CC[C@H]2[C@@H]3/C(=C/c4cccnc4)C(=O)C4=CC(=O)CC[C@]4(C)[C@H]3CC[C@]12C)C(C)C`, for which the growth was 62.4%. As for `C=C(C)[C@@H]1CC[C@]2(c3nnc(-c4ccncc4)o3)CC[C@]3(C)[C@H](CC[C@@H]4[C@@]5(C)CCC(=O)NC(C)(C)[C@@H]5CC[C@]43C)[C@@H]12`, the figure is 78.3%; as for `COc1cc(NC(C)CN(CC(C)C)C(C)C)c2ncccc2c1` (stereo not drawn), 90.2%. With `Nc1c2c(nc3ccc(Cl)cc13)CC(c1ccccc1)CC2=O` (stereo not drawn) the figure was 14.3%; with `COC(=O)[C@]12CC[C@@H](C)[C@H](C)[C@@H]1C1=CC[C@@H]3[C@@]4(C)C[C@@H](O)[C@H](O)[C@@](C)(CO)C4=CC[C@@]3(C)[C@]1(C)CC2`, -24.8% (active). Regarding `CCC1C(=O)COC1=O` (stereo not drawn), the growth is 99.2%.

Regarding `C=C(C)[C@@H]1CC[C@]2(C)[C@H](CC=C3[C@@H]4CC(C)(C)CC[C@]4(C(=O)OC)CC[C@]32C)[C@@]1(C)CC/C(N)=N/O`, the growth was 0.151% (active). As for `O=C(/C=C/c1cccc2ccccc12)Nc1ncc(Cc2ccccc2)s1`, the figure is 13.1%.

`N#Cc1c(-c2ccc(O)cc2)c2c(N)nn(-c3ccccc3)c2[nH]c1=O`: the growth is 115%.

Take `COc1ccc(-c2c(-c3nc4ccc(N5CCOCC5)cc4[nH]3)[nH]c(C)c2C(C)=O)cc1`: the growth was 47.8%.

Turning to `c1ccc(-c2nc(Nc3ccc(-c4nc5ccccc5[nH]4)cc3)nc(N3CCOCC3)n2)cc1`, the growth was 8.94% (active). With `Cc1cc2nc3c4cc(Cl)ccc4n(CCN(C)C)c3nc2cc1C` the figure was 5.12% (active).

In the case of `Cc1cc(N2CCOCC2)nc(N(CCCNc2ccnc3cc(Cl)ccc23)Cc2ccco2)n1`, the growth is -11.4% (active). As for `Cc1cc(N(CCNc2ccnc3cc(Cl)ccc23)Cc2ccco2)nc(Cl)n1`, the growth is -14.5% (active). With `COc1ccc(/C=C/C(=O)NCCO)cc1` the figure was 91.9%; with `O=C1NC(c2ccc(Cl)c(Cl)c2)=C/C1=C\c1ccccc1`, 17.1%.

On to `N#C/C(=C\c1ccc(-c2ccccc2)o1)c1nc(-c2ccco2)cs1`, for which the growth was 103%.

For `C=C1C(=O)O[C@H]2[C@H]1CC/C(COC(=O)NCc1c[nH]c3ccccc13)=C\CC[C@@]1(C)O[C@@H]21`, the growth was 4.39% (active). With `Cn1cc(-c2csc(-c3cn(CCN)c4ccccc34)n2)c2cccnc21` the figure was -16.9% (active); with `C=C(C)[C@@H]1CC[C@]2(C)[C@H](CC[C@@H]3[C@H]4[C@H]5OC[C@@]4(CCC5(C)C)CC[C@]32C)[C@@]1(C)CCCN`, -0.922% (active); with `CC[C@]12C=CCN3CC[C@@]4(c5cc([C@H]6CCC(=O)N6)c(OC)cc5N(C)[C@H]4[C@@](O)(C(=O)OC)[C@@H]1OC(C)=O)[C@@H]32`, 92% [2.5 µM]. With `COc1cc2c(cc1-c1c(C)noc1C)ncc1nc(C3CCCCC3)n([C@@H](C)COC(F)F)c12` the figure was 14.5%; with `COc1ccc(/C=C(\C#N)c2cc3ccccc3n2S(C)(=O)=O)cc1`, 53.1%; with `CCc1cccc(CC)c1NC(=O)c1sc2nc3c(cc2c1N)CCCC3`, 18.2%. As for `O=C1CCC/C=C\C[C@H]2C=C(Cl)C(=O)/C2=C/C[C@H](CCCCC(F)(F)F)OC(=O)CCC/C=C\C[C@H]2C=C(Cl)C(=O)/C2=C/C[C@H](CCCCC(F)(F)F)O1`, the figure is -14.6% [7.5 µM] (active). Take `COc1cc(-c2cc3ncccc3c3nc(N)c4cccnc4c23)cc(OC)c1OC`: the growth is 28.3%. In the case of `COC(=O)[C@]12CC[C@@H](C)[C@H](C)[C@@H]1C1=CC[C@@H]3[C@@]4(C)C[C@@H](OC(C)=O)[C@H](O)[C@@](C)(CO)[C@@H]4[C@H](O)C[C@@]3(C)[C@]1(C)CC2`, the growth was -45.7% (active).
